The list is not random: actives were taken first. Their share in the collection is about 1.6%.
RAD54 branch – inhibitors of human RAD54 branch migration, primary screen, biochemical, fluorescence, single point; DNA repair and recombination protein RAD54-like (Homo sapiens), Q92698; RAD54 Holliday junction branch migration, FAM/BHQ fluorescence; inhibition, % at 10.4 µM; actives 0.14% (n = 360,000);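 active = mean normalized replicate activity at least 40 and at least half of replicates scoring 40 or more; inconclusive = only one of the two criteria met; inactive = mean below 40 and under half of replicates reaching 40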;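 note: 0% = median of neutral control wells and 100% = median of positive control wells; inhibitors cause a drop in the FAM fluorescence signal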
Myeloid diff MLP – induction of myeloid progenitor differentiation, primary screen, cell-based, flow cytometry, MLPCN library; AID 624256, 2012; actives 1% (n = 360,000); calls only at 10 µM; ER-HoxA9 myeloid progenitors, lysozyme-GFP differentiation;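 active = normalized GFP-positive differentiation at or above the plate's own cutoff, the solvent-only control mean plus 3 SD; inconclusive = no clear call, values can overlap the other calls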;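 note: cells exposed to compound for four days before flow analysis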
Vif inh – HIV Vif self-association inhibitors, primary screen, imaging, HEK293T, single point. HEK293T cells, Vif self-association by quenched fluorescence, 24 h. inhibition, % at 7.49 µM. actives 0.35% (n = 340,000). AID 602346, 2012; in the data active = inhibition above about 50%, passing the limit was not always enough; inconclusive = no clear call, values can overlap the other calls; inactive = below about 31%
N-glyco inh – increase of ERlucT glycosylation luciferase signal, primary screen, N-linked glycosylation inhibitor project, D54 ERlucT cells, luminescence, set 2 | reporter increase, % at 12.5 µM | D54 ERlucT glycosylation luciferase reporter, 24 h; percent of 100 nM tunicamycin response | actives 0.23% (n = 360,000) | AID 588692, 2011;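 active = mean luciferase reporter signal, scaled so untreated is 0 and the glycosylation-blocking control 100, at or above a set limit in every replicate; inconclusive = mean reaches the limit but not every replicate does; inactive = mean below the limit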;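 note: luciferase carries N-glycosylation sites so blocking glycosylation raises the light; 0% = median of neutral control wells and 100% = median of 100 nM tunicamycin wells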
ABCB6 inh 2 – ABCB6 transporter inhibitors, primary screen, K562-ABCB6 cells, flow cytometry, MLPCN library | actives 0.19% (n = 360,000) | fluorescence ratio to DMSO, % at 10 µM | AID 602162, 2011 | ATP-binding cassette sub-family B member 6 (Homo sapiens), Q9NP58 | K562-ABCB6 porphyrin accumulation, 1 h; active compounds read low;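 active = fluorescence ratio to DMSO below 75%, the collection mean minus 3 SD; inconclusive = too few cells collected in the well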;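 note: signal is porphyrin accumulated inside mitochondria; 100% equals median channel fluorescence of DMSO control wells; lower ratio means ABCB6 inhibition with less porphyrin fluorescence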
Target sequence (Q9NP58 whole entry, looked up): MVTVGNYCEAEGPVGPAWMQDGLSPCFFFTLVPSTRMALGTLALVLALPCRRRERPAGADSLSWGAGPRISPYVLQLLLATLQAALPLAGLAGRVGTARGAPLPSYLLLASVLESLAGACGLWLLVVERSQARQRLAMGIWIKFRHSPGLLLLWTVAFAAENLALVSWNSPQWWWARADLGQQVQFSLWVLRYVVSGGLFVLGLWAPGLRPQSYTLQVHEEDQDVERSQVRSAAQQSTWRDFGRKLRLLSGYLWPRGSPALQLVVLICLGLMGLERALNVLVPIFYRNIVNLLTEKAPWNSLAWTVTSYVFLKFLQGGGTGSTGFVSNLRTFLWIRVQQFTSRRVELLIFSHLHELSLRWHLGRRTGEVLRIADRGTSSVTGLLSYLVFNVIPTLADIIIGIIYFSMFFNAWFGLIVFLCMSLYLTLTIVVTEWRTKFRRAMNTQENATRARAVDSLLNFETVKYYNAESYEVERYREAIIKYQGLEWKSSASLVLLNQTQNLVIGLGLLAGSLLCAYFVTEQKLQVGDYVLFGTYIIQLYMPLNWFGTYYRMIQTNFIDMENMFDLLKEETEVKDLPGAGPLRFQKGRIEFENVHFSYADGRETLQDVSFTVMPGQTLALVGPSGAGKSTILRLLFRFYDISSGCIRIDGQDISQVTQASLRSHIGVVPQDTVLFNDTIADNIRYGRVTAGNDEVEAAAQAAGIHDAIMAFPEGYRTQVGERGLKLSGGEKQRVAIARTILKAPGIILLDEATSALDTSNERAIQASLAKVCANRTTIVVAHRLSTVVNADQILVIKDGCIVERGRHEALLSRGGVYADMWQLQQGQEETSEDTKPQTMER
Starred values were filed as active, the others as inactive; i = inactive; ? = inconclusive; . = no result shown; + = active, no number.

SMILES	RAD54 branch	Myeloid diff MLP	Vif inh	N-glyco inh	ABCB6 inh 2
COc1ccc(C(=O)CC(SCC(NC(C)=O)C(=O)O)c2ccc(Cl)cc2)cc1OC (stereo unspecified)	-5.2	i	0.1	33.2*	97.0
Cn1cnc([N+](=O)[O-])c1Sc1ncnc2nc[nH]c12	3.1	?	-1.3	129.6*	90.0
CC(OC(=O)c1ccc2ncsc2c1)C(=O)Nc1cccc(Cl)c1 (stereo unspecified)	-14.5	?	2.8	-0.6	79.0
O=C1Nc2ccccc2/C1=C/c1ccccc1Cl	-15.0	i	-8.8	1.2	96.0
Cc1ccc(S(=O)(=O)N2CCN(C(=O)c3n[nH]c(=O)c4ccccc34)CC2)c(C)c1	-6.6	i	52.6*	0.6	95.0
CCn1cc([N+](=O)[O-])c(C(=O)N2CCCC2)n1	2.9	+	5.5	0.9	102.0
C[C@H]1CN([C@@H](C)CO)C(=O)CCCn2cc(nn2)CO[C@H]1CN(C)Cc1cccnc1	-15.1	.	.	.	.
CCSc1ncc(Cl)c(C(=O)Nc2ccc(S(=O)(=O)Nc3ncccn3)cc2)n1	-1.9	i	8.3	2.0	108.0
CCc1cccc(CC)c1NC(=O)/C(C#N)=C/c1ccccc1C(F)(F)F	13.4	i	0.7	69.4*	102.0
CC(C)NC(=O)N(C)C[C@@H]1Oc2ccc(NC(=O)CCCCCC(=O)Nc3ccccc3N)cc2CC(=O)N([C@@H](C)CO)C[C@H]1C	-11.1	.	.	.	.
O=C(CSc1ccc(Cl)cc1)Nn1cnnc1	14.9	+	.	1.4	i
Cc1ccc(-n2nnnc2-c2ccccc2)cc1	-5.5	i	-9.9	2.6	101.0
CCCCCCn1c(N(CC)CC)nc2c1c(=O)[nH]c(=O)n2C	8.6	i	51.7*	-1.8	85.0
CCOc1ccc(C(=O)C[n+]2ccccc2C)cc1	.	i	-0.3	3.2	97.0
O=c1[nH]c(Nc2ccccc2)cc2cc(Br)ccc12	21.2	i	-2.8	13.9	102.0
O=C(CSc1nnc(NC(=O)C2CC(=O)N(c3ccc(F)cc3)C2)s1)NCc1ccco1 (stereo unspecified)	-0.1	i	-3.1	0.7	94.0
CCOc1ccccc1NC(=O)CN(c1ccc(OC)cc1)S(=O)(=O)c1c(C)noc1C	-12.4	?	0.6	33.5*	97.0
NC(=O)NC(Cc1ccccc1)C(=O)O (stereo unspecified)	3.2	i	5.3	1.5	100.0
CCN1CCN(c2cc(C)c3cc(NC(=O)c4ccc(OC)c(OC)c4)ccc3n2)CC1	58.5*	?	-8.5	7.8	103.0
CC(C)C[C@H]1CN=C(Nc2ccccc2)N1CCCC1CCCC1	9.8	i	-2.2	-3.0	99.0
Oc1ccc(C[C@@H]2CNCCN2CCc2cccc3ccccc23)cc1	18.0	+	.	-3.3	99.0
O=C(NCCCN1CCOCC1)c1cc(-c2ccccc2)on1	5.1	i	18.1	29.5*	93.0
COc1ccccc1Nc1cc2cc(Br)ccc2c(=O)[nH]1	29.1	+	-1.9	22.2	94.0
C#CCOCCOCCOCCNc1nc(N2CCN(C(=O)C([C@@H](C)O)n3cc([C@@H](N)CCCCN)nn3)CC2)nc(N2CCN(C(=O)[C@H](CCC(=O)O)n3cc([C@@H](N)[C@H](C)CC)nn3)CC2)n1 (stereo partly specified)	-10.1	+	.	2.2	96.0
NC(=O)CC(NC(=O)Cc1ccc(Br)cc1)c1ccc(NC2CCCC2)c([N+](=O)[O-])c1 (stereo unspecified)	1.1	i	-8.7	37.8*	99.0
SMILES	RAD54 branch	Myeloid diff MLP	Vif inh	N-glyco inh	ABCB6 inh 2
CS(=O)(=O)NN1C(=O)c2ccccc2NC1c1c[nH]c2ccccc12 (stereo unspecified)	.	+	18.2	-0.1	314.0
CCOC(=O)N1CCC(NC(=S)Nc2ccc3nc(N4CCN(CC)CC4)cc(C)c3c2)CC1	.	i	-10.6	-4.0	99.0
N#C/C(=C\c1ccccc1C(F)(F)F)C(=O)Nc1ccccc1	.	i	3.9	1.9	92.0
O=C(C[C@@H]1CC[C@H]2[C@@H](COC[C@@H](O)CN2S(=O)(=O)c2cccc(Cl)c2)O1)NCCCN1CCOCC1	3.7	.	.	.	.
C[C@@H]1CCCCO[C@H](CN(C)S(=O)(=O)c2ccc(F)cc2)[C@H](C)CN([C@@H](C)CO)C(=O)c2cc(NC(=O)Nc3ccccc3)ccc2O1	-9.5	.	.	.	.
Cc1noc(C)c1NC(=O)Nc1ccc2c(c1)C(=O)N([C@H](C)CO)C[C@H](C)[C@H](CN(C)CC1CCCCC1)OCCCC[C@H](C)O2	4.9	.	.	.	.
Cc1ccc(C(=O)CCS(=O)(=O)c2ccc(Cl)cc2)cc1	2.9	+	-0.6	1.1	103.0
O=c1oc2cc(O)ccc2cc1-c1nc2c(s1)CCc1ccccc1-2	.	+	i	-1.1	499.0
FC(F)(F)c1nnc(-c2ccccc2)nc1Oc1ccc(Cl)cc1Cl	-2.9	i	50.6*	2.5	93.0
CCNC(=O)C[C@@H]1CC[C@@H]2[C@@H](COc3ccc(NC(=O)c4cc(C)on4)cc3C(=O)N2C)O1	-3.6	.	.	.	.
CCCNC(=O)Nc1ccc2c(c1)C(=O)N(C)[C@@H]1CC[C@H](CC(=O)NCC3CCCCC3)O[C@H]1CO2	-0.1	.	.	.	.
CCN1[C@@H]2c3ccc(C4=CCCC4)c(=O)n3C[C@@H]2[C@@H](CO)[C@@H]1C(=O)NCCc1ccccc1	-11.4	.	.	.	.
O=S(=O)(c1ccc2c(c1)OCCO2)N1CCC(c2nc3ccccc3[nH]2)CC1	.	i	1.1	-1.2	89.0
CO[C@H]1CN(C)C(=O)c2cc(NC(=O)Nc3cccc(Cl)c3)ccc2OC[C@@H](C)NC[C@H]1C	5.7	.	.	.	.
C[C@]12CCC3C(CC[C@H]4CC(O)CC[C@]34C)C1CC/C2=N/NC(=O)c1ccncc1 (stereo partly specified)	.	+	-5.1	-3.0	261.0
Cc1ccc(Nc2nc(Cl)c(C=O)s2)cc1Cl	.	+	-7.8	7.9	170.0
O=C1c2ccccc2S(=O)(=O)N1CC(O)COc1ccc(Br)cc1 (stereo unspecified)	2.6	i	-7.5	0.8	73.0*
C[C@H]1CN([C@@H](C)CO)S(=O)(=O)c2ccc(C#Cc3ccc(F)cc3)cc2O[C@@H]1CN(C)C(=O)CN(C)C	6.7	.	.	.	.
O=C(NC1CCCCC1)N[C@H]1CC[C@H](CCNS(=O)(=O)c2ccc(Cl)cc2)O[C@H]1CO	-10.5	.	.	.	.
COc1ccc(-n2c(Cc3ccccc3)nnc2SCc2ccc([N+](=O)[O-])cc2)cc1	.	i	-2.7	-5.2	97.0

Bioassay records (PubChem BioAssay)
